Eight compounds from PubChem BioAssay (Tox21) can be followed below.

Where “and” joins values, the source holds several entries; their conditions need not be identical. Equal entries are not always repeated. Inconclusive results are not listed. Some structures have more than one record in an assay (separate samples or runs), and their calls can disagree. Calls of active or inactive are those of the source. Unless noted, the call rests on the fitted dose curve.

Test [1] in a line: Nuclear factor erythroid 2-related factor 2/antioxidant responsive element (Nrf2/ARE) small molecule agonists: qHTS cell viability counter screen in human keratinocytes (AID 1919968; active means well fitted curve in the direction sought with a large enough effect in the repeat runs; an effect the other way counts as inactive or inconclusive; further: nearly all actives have a fitted effect of over 55% in size). The gist of the method:
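Cytotoxicity was multiplexed with the Nrf2/ARE luciferase assay in the same wells. Stably transfected HaCaT keratinocytes were treated with test compounds for 23 h at 37 C. Cell viability was then measured by CellTiter-Fluor fluorescence.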

The nature of test [2]: Nuclear factor erythroid 2-related factor 2/antioxidant responsive element (Nrf2/ARE) small molecule agonists: luciferase reporter gene qHTS assay in human keratinocytes (AID 1919969). Further: nearly all actives have a fitted effect of over 35% in size. Further: potency means the concentration at half of the fitted maximal effect.
For test [3], the target named is Gonadotropin-releasing hormone receptor (Homo sapiens) (UniProt P30968). Kind of test: Human gonadotropin-releasing hormone receptor (GnRHR) small molecule agonists, calcium flux assay in GnRHR-HEK293 cells (AID 1920063). Further: nearly all actives have a fitted effect of over 35% in size. A digest of the protocol:
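Agonist activity was measured as intracellular calcium flux in HEK293 cells engineered to stably express human GnRHR. After dye loading for 1 hour at 37 C, compounds in DMSO were added and fluorescence was followed for 3 minutes.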
Background: Calcium assays in cells follow changes in intracellular calcium, usually with a dye or a luminescent sensor.

For test [4], the target named is KiSS-1 receptor (Homo sapiens) (UniProt Q969F8). Kind of test: Human kisspeptin (KISS1R) small molecule agonists, calcium flux assay in KISS1R-HEK293 cells (AID 1920064; active means well fitted curve in the direction sought with a large enough effect in the repeat runs; an effect the other way counts as inactive or inconclusive). A digest of the protocol:
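Agonist activity is monitored as intracellular calcium rise in engineered HEK293 cells carrying human KISS1R. Cells are dye-loaded for 1 h at 37 C before compound addition, and fluorescence is recorded for 3 min.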

A short description of test [5]: G protein-coupled receptor (GPCR) small molecule agonists, calcium flux assay: HEK293 wild type cell line counter screen (AID 1920065). The gist of the method:
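Seed cells, incubate 18 h (37 C, 5% CO2); add calcium dye, 1 h at 37 C; pin-transfer compounds, ATP control or DMSO; read fluorescence 480/540 nm each second for 3 min.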

Test [6] can be described thus: p53 small molecule agonists, cell-based qHTS assay with human liver microsomes (AID 1963577).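 Further: p53 response element beta-lactamase reporter cells with liver microsomes plus NADPH.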 The gist of the method:
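With metabolic activation: human liver microsomes (0.5 mg/mL final) plus NADPH (0.5 mg/mL final) added alongside compounds to p53RE-bla cells; 16 h 37 C exposure; beta-lactamase read by LiveBLAzer fluorescence.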
(In general: Quantitative high-throughput screening tests each substance at several concentrations.)

A short description of test [7]: p53 small molecule agonists, cell-based qHTS assay with rat liver microsomes (AID 1963578). The gist of the method: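 Metabolic activation by rat liver microsomes and NADPH, each 0.5 mg/mL final, added right after compounds to p53RE-bla reporter cells (4,000/well, plated 5 h earlier). 16 h at 37 C, then LiveBLAzer substrate for 2 h at room temperature in the dark; fluorescence read-out.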

Test [8] can be described thus: p53 small molecule agonists, cell-based qHTS assay with human liver microsomes: qHTS cell viability counter screen (AID 1963579). Further: nearly all actives have a fitted effect of over 45% in size. Further: potency means the concentration at half of the fitted maximal effect. A digest of the protocol:
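Metabolic activation used human liver microsomes and NADPH, both 0.5 mg/mL final, over 16 hours at 37 C on p53RE-bla cells (4,000/well). Cytotoxicity measured by CellTiter-Glo luminescence, 30 min at room temperature.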

Test [9] is described as follows: p53 small molecule agonists, cell-based qHTS assay with rat liver microsomes: qHTS cell viability counter screen (AID 1963580). Further: nearly all actives have a fitted effect of over 45% in size. The gist of the method:
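Cytotoxicity counter screen: intracellular ATP read by CellTiter-Glo luminescence in the p53 reporter wells. HCT-116 p53RE-bla cells were treated for 16 h at 37 C alongside rat liver microsomes and NADPH, each 0.5 mg/mL final.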

A short description of test [10]: p53 small molecule agonists, cell-based qHTS assay: qHTS cell viability counter screen (AID 1963581). Further: nearly all actives have a fitted effect of over 45% in size. The gist of the method:
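Viability was counter-screened in parallel with the p53 agonist reporter by measuring intracellular ATP luminescence in the same HCT-116 p53RE-bla wells after 16 h compound treatment at 37 C.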

Test [11] can be described thus: p53 small molecule agonists, cell-based qHTS assay (AID 1963582; active means well fitted activation curve with a large enough effect in the signal ratio in the repeat runs, not every such curve was filed as active; the % refers to the signal ratio). A digest of the protocol:
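Cells carrying a p53-responsive bla reporter are treated with test compounds for 16 h at 37 C; beta-lactamase activity is then detected with LiveBLAzer B/G FRET substrate after 2 h at room temperature.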

Test [12] deals with 5-hydroxytryptamine receptor 2A (Homo sapiens) (UniProt P28223). Kind of test: 5-hydroxytryptamine receptor 2A (HTR2A) small molecule antagonists, cell-based qHTS assay (AID 1963586). Further: nearly all actives have a fitted effect of over 45% in size. Further: potency means the concentration at half of the fitted maximal effect. A digest of the protocol: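 CHO cells stably expressing human HTR2A were plated for 18 h at 37 C, then loaded with calcium dye for 1 h. Compounds were preincubated 5 min at room temperature before DOI (4 nM solution) was added. Kinetic fluorescence was read for 3 min.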
5-hydroxytryptamine receptor 2A (Homo sapiens), sequence (P28223 whole entry, looked up): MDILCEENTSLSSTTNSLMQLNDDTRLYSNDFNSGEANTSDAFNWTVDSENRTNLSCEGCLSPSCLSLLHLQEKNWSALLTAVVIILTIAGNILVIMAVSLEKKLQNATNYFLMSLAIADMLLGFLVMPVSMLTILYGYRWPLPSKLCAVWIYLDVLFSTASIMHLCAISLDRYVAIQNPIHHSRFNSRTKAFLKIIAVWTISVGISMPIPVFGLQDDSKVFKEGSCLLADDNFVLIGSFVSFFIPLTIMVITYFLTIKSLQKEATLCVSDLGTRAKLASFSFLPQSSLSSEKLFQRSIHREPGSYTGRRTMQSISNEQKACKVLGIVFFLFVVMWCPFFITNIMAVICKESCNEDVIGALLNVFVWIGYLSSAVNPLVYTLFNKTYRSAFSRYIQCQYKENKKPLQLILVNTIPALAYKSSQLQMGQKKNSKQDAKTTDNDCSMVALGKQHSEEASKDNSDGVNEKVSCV

For test [13] the target is unchanged. Kind of test: 5-hydroxytryptamine receptor 2A (HTR2A) small molecule agonists, cell-based qHTS assay (AID 1963587). Further: nearly all actives have a fitted effect of over 30% in size. The gist of the method: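 Kinetic calcium-flux fluorescence (2 min, 1 sec intervals) after compound addition in agonist mode. HTR2A-CHO cells were cultured 18 h, then dye-loaded 1 h at 37 C.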
In test [14] the target is Muscarinic acetylcholine receptor M1 (Homo sapiens) (UniProt P11229). As to the kind of experiment: Cholinergic receptor muscarinic 1 (CHRM1) small molecule antagonists, cell-based qHTS assay (AID 1963588). Further: nearly all actives have a fitted effect of over 40% in size. The gist of the method: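 Compounds were tested at 15 concentrations in three independent runs. Dye-loaded CHRM1-CHO cells were exposed 5 min at room temperature before stimulation by acetylcholine added at 50nM. Intracellular calcium was read kinetically on FDSS for 3 min.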
Muscarinic acetylcholine receptor M1 (Homo sapiens), sequence (P11229 whole entry, looked up): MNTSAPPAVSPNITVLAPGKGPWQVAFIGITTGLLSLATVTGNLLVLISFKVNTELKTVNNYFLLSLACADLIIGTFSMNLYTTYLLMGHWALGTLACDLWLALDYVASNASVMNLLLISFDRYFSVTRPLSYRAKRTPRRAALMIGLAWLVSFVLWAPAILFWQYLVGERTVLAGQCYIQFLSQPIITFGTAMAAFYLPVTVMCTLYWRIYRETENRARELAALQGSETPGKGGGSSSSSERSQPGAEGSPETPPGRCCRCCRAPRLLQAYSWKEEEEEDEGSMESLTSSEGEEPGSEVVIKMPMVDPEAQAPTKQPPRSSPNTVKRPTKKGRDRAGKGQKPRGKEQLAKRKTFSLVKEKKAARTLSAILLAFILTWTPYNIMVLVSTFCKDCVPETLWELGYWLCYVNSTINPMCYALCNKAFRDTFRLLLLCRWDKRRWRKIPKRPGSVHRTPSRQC

The target is the same in test [15]. As to the kind of experiment: Cholinergic receptor muscarinic 1 (CHRM1) small molecule agonists, cell-based qHTS assay (AID 1963589). Further: nearly all actives have a fitted effect of over 35% in size. The gist of the method:
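Cells were plated and incubated 18 h at 37 C/5% CO2, loaded with calcium dye for 1 h at 37 C, then treated with compounds in DMSO. Fluorescence was recorded kinetically at 1 sec intervals.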

Test [16] can be described thus: cAMP Responsive Elements (CRE) small molecule agonists, cell-based qHTS assay (AID 1963590). The gist of the method:
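Cells carrying a CRE-driven beta-lactamase reporter (HEK 293T) are seeded, incubated overnight (18 h), and treated with test compounds for 3 h at 37 C; reporter activity is then detected with a FRET substrate after 2 h at room temperature.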

Test [17] can be described thus: cAMP Responsive Elements (CRE) small molecule antagonists, cell-based qHTS assay (AID 1963591; active means well fitted inhibition curve with a large enough effect in the signal ratio in the repeat runs, not every such curve was filed as active; the % refers to the signal ratio). The gist of the method: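 Cells (CRE-bla HEK 293T, DMEM with 10% dialyzed FBS and 25 mM HEPES) are seeded and incubated 18 h. Compounds are added with NKH477 agonist at 0.25 uM final for 3 h, then FRET substrate for 2 h.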
Test [18] has as its target Beta-2 adrenergic receptor (Homo sapiens) (UniProt P07550). Kind of test: Adrenergic beta2 receptor (ADRB2) small molecule antagonists, cell-based qHTS assay (AID 1963592). Further: series mostly up to about 92 µM; nearly all actives have a fitted effect of over 50% in size. The gist of the method: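 Assay format: CHO-ADRB2 cells, 18-20hr seeding at 37C/5% CO2, then compound plus 1nM isoproterenol agonist mix for 0.5hr RT. Homogeneous time-resolved fluorescence cAMP detection after 1hr, expressed as 665/615 nm ratio.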

Test [19] addresses D(2) dopamine receptor (Homo sapiens) (UniProt P14416). Kind of test: Dopamine D2 receptor (DRD2) small molecule antagonists, cell-based qHTS assay (AID 1963595; active means well fitted inhibition curve with a large enough effect in the signal ratio in the repeat runs, with a control signal flat; the % refers to the signal ratio). A digest of the protocol:
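Human DRD2 antagonist qHTS measuring cAMP by HTRF. The cells are exposed to compound for 10 min, then to NKH477 (200 nM) and quinpirole (12 nM) for 30 min at RT, with Ro20-1724 (0.1 mM) present throughout.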

For test [20] the target is unchanged. As to the kind of experiment: Dopamine D2 receptor (DRD2) small molecule agonists, cell-based qHTS assay (AID 1963594). Further: nearly all actives have a fitted effect of over 35% in size. The gist of the method: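 cAMP accumulation in DRD2-HEK293 cells measured by HTRF after 1 h detection; compounds added 10 min before NKH477 (200nM […]) forskolin-analogue stimulation, 30 min at room temperature, with Ro20-1724 present at 0.1 mM final.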

Gonadotropin-releasing hormone receptor (Homo sapiens), sequence (P30968 whole entry, looked up): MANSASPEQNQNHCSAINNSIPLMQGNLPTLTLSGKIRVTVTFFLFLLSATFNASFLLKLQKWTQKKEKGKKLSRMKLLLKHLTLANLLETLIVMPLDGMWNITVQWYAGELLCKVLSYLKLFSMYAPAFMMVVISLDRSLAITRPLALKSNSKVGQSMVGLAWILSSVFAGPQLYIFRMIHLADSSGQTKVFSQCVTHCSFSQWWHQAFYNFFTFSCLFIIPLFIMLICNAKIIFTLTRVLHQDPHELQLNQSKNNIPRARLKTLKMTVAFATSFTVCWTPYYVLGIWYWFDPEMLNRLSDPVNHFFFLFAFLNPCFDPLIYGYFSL
Beta-2 adrenergic receptor (Homo sapiens), sequence (P07550 whole entry, looked up): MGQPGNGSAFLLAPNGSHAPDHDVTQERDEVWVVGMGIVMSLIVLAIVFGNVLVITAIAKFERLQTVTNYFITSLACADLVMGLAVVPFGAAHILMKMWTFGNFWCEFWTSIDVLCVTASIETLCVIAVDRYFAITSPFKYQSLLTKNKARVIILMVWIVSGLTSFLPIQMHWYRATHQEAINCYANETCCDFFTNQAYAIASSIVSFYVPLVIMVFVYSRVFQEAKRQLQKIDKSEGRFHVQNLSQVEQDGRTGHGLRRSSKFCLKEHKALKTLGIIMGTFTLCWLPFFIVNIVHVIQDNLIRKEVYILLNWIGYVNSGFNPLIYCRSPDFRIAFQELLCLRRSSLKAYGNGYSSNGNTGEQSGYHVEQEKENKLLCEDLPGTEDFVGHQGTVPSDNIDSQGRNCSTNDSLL
D(2) dopamine receptor (Homo sapiens), sequence (P14416 whole entry, looked up): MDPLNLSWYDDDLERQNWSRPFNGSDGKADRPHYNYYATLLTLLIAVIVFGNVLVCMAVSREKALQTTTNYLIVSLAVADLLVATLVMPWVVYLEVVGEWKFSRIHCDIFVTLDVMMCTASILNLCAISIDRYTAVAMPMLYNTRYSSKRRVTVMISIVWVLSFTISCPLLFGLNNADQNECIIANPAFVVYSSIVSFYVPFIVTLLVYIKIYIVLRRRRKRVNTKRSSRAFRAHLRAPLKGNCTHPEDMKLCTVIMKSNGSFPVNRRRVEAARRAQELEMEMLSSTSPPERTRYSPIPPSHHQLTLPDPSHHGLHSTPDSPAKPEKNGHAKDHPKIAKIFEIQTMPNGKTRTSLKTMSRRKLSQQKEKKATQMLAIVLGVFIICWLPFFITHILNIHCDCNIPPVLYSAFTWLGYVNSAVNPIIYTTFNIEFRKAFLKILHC
KiSS-1 receptor (Homo sapiens), sequence (Q969F8 whole entry, looked up): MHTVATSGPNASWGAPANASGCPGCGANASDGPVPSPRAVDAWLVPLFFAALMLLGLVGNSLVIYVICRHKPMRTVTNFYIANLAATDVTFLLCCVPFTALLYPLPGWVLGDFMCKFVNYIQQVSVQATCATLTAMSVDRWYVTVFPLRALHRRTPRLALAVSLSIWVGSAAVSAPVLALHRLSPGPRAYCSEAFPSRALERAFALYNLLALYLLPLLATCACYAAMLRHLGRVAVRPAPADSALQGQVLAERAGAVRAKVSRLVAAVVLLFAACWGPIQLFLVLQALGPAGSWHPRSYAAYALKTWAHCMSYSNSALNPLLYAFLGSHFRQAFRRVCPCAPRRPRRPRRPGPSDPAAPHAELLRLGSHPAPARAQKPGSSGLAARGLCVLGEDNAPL

Consider `Clc1cnc(Oc2ccc(Oc3ncc(Cl)cc3Cl)cc2)c(Cl)c1`, for which the Potency entry in test [1], in [2], in test [3], in test [4], in test [5] and in test [6] was “inactive” throughout. Moreover, the Potency result in [7], in test [8], in test [9], in test [10], in test [11] and in [12] was “inactive” in each case. Further, the Potency entry in [13], in test [14], in test [15], in test [16], in [17] and in test [18] was “inactive” in each case. Further, the Potency result in [19] was “inactive”.

Consider `COCC(=O)N(c1c(C)cccc1C)C(C)C(=O)OC` (configuration not stated), for which the Potency entry in [1], in [2], in test [3], in [4], in test [5] and in test [6] was “inactive” in each case. Moreover, the Potency entry in test [7], in [8], in test [9], in [10], in test [11] and in test [12] was “inactive” throughout. Besides, the Potency entry in test [13], in [14], in test [15], in [16], in [17] and in test [18] was “inactive” in each case. For the same compound, the Potency result in test [20] and in [19] was “inactive” each time.

As to `C1CCC2CCCCC2C1` (configuration not stated), the Potency entry in test [1], in [2], in [3], in [4], in test [5] and in test [6] was “inactive” throughout. Further, the Potency result in test [7], in test [8], in test [9], in test [10], in [11] and in [12] was “inactive” each time. Also, the Potency entry in [13], in test [14], in test [15], in [16], in test [17] and in [18] was “inactive” in each case. Moreover, the Potency result in [20] and in test [19] was “inactive” in each case.

Take `N#Cc1ccccn1`: the Potency entry in test [1], in test [3], in [4], in test [5], in [6] and in test [7] was “inactive” each time. Moreover, the Potency result in [8], in test [9], in test [10], in test [11], in [12] and in [13] was “inactive” each time. Moreover, the Potency result in test [14], in test [15], in [16], in test [17], in test [18] and in test [19] was “inactive” each time. Also, in test [2], the Potency was 63.7 µM (active) and inactive.

For `COc1cc(OC)nc(Sc2cccc(Cl)c2C(=O)O)n1`, the Potency entry in test [1], in test [2], in test [3], in test [4], in [5] and in [6] was “inactive” each time. For the same compound, the Potency entry in [7], in test [8], in test [9], in [10], in test [11] and in [12] was “inactive” each time. Also, the Potency entry in test [13], in [14], in test [15], in test [16], in [17] and in test [18] was “inactive” in each case. For the same compound, the Potency entry in test [20] and in [19] was “inactive” in each case.

Turning to `CCCCCCCCCCCCCCCl`, the Potency entry in test [1], in [2], in test [3], in test [4], in test [5] and in test [6] was “inactive” throughout. Further, the Potency result in [7], in test [8], in test [9], in [10], in test [11] and in test [12] was “inactive” throughout. The Potency entry in test [13], in [14], in test [15], in test [16], in test [17] and in test [18] was “inactive” each time. Further, the Potency result in test [20] and in test [19] was “inactive” each time.

Regarding `CCCCOC(=O)c1ccccc1C(=O)OCc1ccccc1`, the Potency entry in test [1], in [3], in test [4], in [5], in [6] and in test [7] was “inactive” each time. Besides, the Potency entry in test [9], in [10], in [11], in test [13], in test [14] and in test [15] was “inactive” each time. Besides, the Potency result in [16], in test [17], in test [18] and in test [19] was “inactive” throughout. The Potency entry in test [2] was “inactive and 68.6 µM (active)”; in test [8], “inactive and 646 nM (active)”; in test [12] it was “inactive and 5.9 nM (active)”.

`COc1ccc2c3c1O[C@H]1[C@@H](O)C=C[C@H]4[C@@H](C2)N(C)CC[C@@]341`: the Potency result in test [1], in [3], in test [4], in [5], in test [6] and in [7] was “inactive” throughout. For the same compound, the Potency result in test [8], in [9], in [10], in [11], in test [12] and in test [13] was “inactive” in each case. The Potency entry in test [14], in test [15], in test [16], in test [17], in [18] and in test [20] was “inactive” each time. Also, the Potency entry in test [19] is “inactive”. The Potency in test [2] was 23.9 µM (active) and inactive.
